# Test results taken from PubChem BioAssay AID1159580 (chemical genetic matrix, 2015).
# About 2,000 (36%) of roughly 5,500 compounds were called active. Another 18% or so got no clear call; they are omitted. This is one part of the list. Values without a mark were called inactive. Cut-off read from the data, not from the text of the source: active = normalized growth mostly below about 0.91 (no sharp cut-off); inconclusive = no clear call, values can overlap the other calls; inactive = mostly above about 0.92.
# Assay: chemical genetic growth profiling, strain panel (AID 1159580);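 note: tested at 20 µM; growth read once vehicle control cultures reached saturation at 30 °C; 1 = growth at the plate median or of vehicle wells; lower values mean less growth of the strain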
# Details: growth OD
smiles,measurement,setting,value
CCOC(=O)C1=C[C@]2(CC)CCCN3CCc4c(n1c1ccccc41)[C@@H]32,normalized growth,"S. cerevisiae deletion strains, locus YKL009W, strain mrt4, hits give low values",0.964
same,normalized growth,"S. cerevisiae deletion strains, locus YKL068W, hits give low values",0.988
same,normalized growth,"S. cerevisiae deletion strains, locus YKL085W, strain MDH1 (second series), hits give low values",0.992
same,normalized growth,"S. cerevisiae deletion strains, locus YKL085W, strain MDH1, hits give low values",0.992
same,normalized growth,"S. cerevisiae deletion strains, locus YKL160W, strain elf1, hits give low values",1.03
same,normalized growth,"S. cerevisiae deletion strains, locus YKL190W, strain CNB1, hits give low values",0.982
same,normalized growth,"S. cerevisiae deletion strains, locus YKR001C, strain vps1, hits give low values",0.933
same,normalized growth,"S. cerevisiae deletion strains, locus YKR026C, strain gcn3, hits give low values",1.01
same,normalized growth,"S. cerevisiae deletion strains, locus YKR091W, strain srl3, hits give low values",1.01
same,normalized growth,"S. cerevisiae deletion strains, locus YLL001W, strain dnm1, hits give low values",1.03
same,normalized growth,"S. cerevisiae deletion strains, locus YLL026W, hits give low values",1.02
same,normalized growth,"S. cerevisiae deletion strains, locus YLL041C, strain sdh2, hits give low values",1.02
same,normalized growth,"S. cerevisiae deletion strains, locus YLR027C, strain aat2, hits give low values",1.02
same,normalized growth,"S. cerevisiae deletion strains, locus YLR039C, strain RIC1, hits give low values",0.924
same,normalized growth,"S. cerevisiae deletion strains, locus YLR058C, strain SHM2, hits give low values",0.963
same,normalized growth,"S. cerevisiae deletion strains, locus YLR102C, strain apc9, hits give low values",0.969
same,normalized growth,"S. cerevisiae deletion strains, locus YLR113W, strain HOG1, hits give low values",1.01
same,normalized growth,"S. cerevisiae deletion strains, locus YLR221C, strain rsa3, hits give low values",1.02
same,normalized growth,"S. cerevisiae deletion strains, locus YLR258W, strain gsy2, hits give low values",1.02
same,normalized growth,"S. cerevisiae deletion strains, locus YLR262C, strain YPT6 (second series), hits give low values",0.996
same,normalized growth,"S. cerevisiae deletion strains, locus YLR262C, strain YPT6, hits give low values",0.852
same,normalized growth,"S. cerevisiae deletion strains, locus YLR268W, strain sec22, hits give low values",0.923
same,normalized growth,"S. cerevisiae deletion strains, locus YLR320W, strain mms22, hits give low values",0.986
same,normalized growth,"S. cerevisiae deletion strains, locus YLR330W, strain CHS5, hits give low values",0.992
same,normalized growth,"S. cerevisiae deletion strains, locus YLR342W, strain FKS1 (second series), hits give low values",0.928
same,normalized growth,"S. cerevisiae deletion strains, locus YLR342W, strain FKS1, hits give low values",1.01
same,normalized growth,"S. cerevisiae deletion strains, locus YLR357W, strain rsc2, hits give low values",1.07
same,normalized growth,"S. cerevisiae deletion strains, locus YLR370C, strain arc18, hits give low values",1.02
same,normalized growth,"S. cerevisiae deletion strains, locus YLR371W, strain rom2, hits give low values",0.985
same,normalized growth,"S. cerevisiae deletion strains, locus YLR384C, strain iki3, hits give low values",1.04
same,normalized growth,"S. cerevisiae deletion strains, locus YLR418C, strain cdc73, hits give low values",0.915
same,normalized growth,"S. cerevisiae deletion strains, locus YML016C, strain PPZ1, hits give low values",0.985
same,normalized growth,"S. cerevisiae deletion strains, locus YML032C, strain rad52, hits give low values",0.95
same,normalized growth,"S. cerevisiae deletion strains, locus YML120C, strain ndi1, hits give low values",1.01
same,normalized growth,"S. cerevisiae deletion strains, locus YML124C, strain tub3, hits give low values",0.979
same,normalized growth,"S. cerevisiae deletion strains, locus YMR058W, strain fet3, hits give low values",1.02
same,normalized growth,"S. cerevisiae deletion strains, locus YMR078C, strain ctf18, hits give low values",0.977
same,normalized growth,"S. cerevisiae deletion strains, locus YMR125W, strain sto1, hits give low values",1.02
same,normalized growth,"S. cerevisiae deletion strains, locus YMR129W, hits give low values",1.02
same,normalized growth,"S. cerevisiae deletion strains, locus YMR205C, strain PFK2, hits give low values",0.995
same,normalized growth,"S. cerevisiae deletion strains, locus YMR223W, strain ubp8, hits give low values",0.961
same,normalized growth,"S. cerevisiae deletion strains, locus YMR231W, strain pep5, hits give low values",1.02
same,normalized growth,"S. cerevisiae deletion strains, locus YMR263W, strain SAP30, hits give low values",0.987
same,normalized growth,"S. cerevisiae deletion strains, locus YMR307W, strain GAS1, hits give low values",1.01
same,normalized growth,"S. cerevisiae deletion strains, locus YNL067W, strain RPL9B, hits give low values",0.949
same,normalized growth,"S. cerevisiae deletion strains, locus YNL071W, strain lat1, hits give low values",1.01
same,normalized growth,"S. cerevisiae deletion strains, locus YNL128W, strain TEP1, hits give low values",0.988
same,normalized growth,"S. cerevisiae deletion strains, locus YNL183C, strain NPR1, hits give low values",0.947
same,normalized growth,"S. cerevisiae deletion strains, locus YNL209W, strain ssb2, hits give low values",1.05
same,normalized growth,"S. cerevisiae deletion strains, locus YNL233W, strain BNI4, hits give low values",0.931
same,normalized growth,"S. cerevisiae deletion strains, locus YNL248C, strain rpa49, hits give low values",1.05
same,normalized growth,"S. cerevisiae deletion strains, locus YNL250W, strain rad50, hits give low values",0.978
same,normalized growth,"S. cerevisiae deletion strains, locus YNL271C, strain bni1, hits give low values",0.981
same,normalized growth,"S. cerevisiae deletion strains, locus YNL298W, strain CLA4, hits give low values",0.98
same,normalized growth,"S. cerevisiae deletion strains, locus YNL307C, strain MCK1, hits give low values",0.879 (active)
same,normalized growth,"S. cerevisiae deletion strains, locus YNL322C, strain KRE1 (second series), hits give low values",1.02
same,normalized growth,"S. cerevisiae deletion strains, locus YNL322C, strain KRE1, hits give low values",0.986
same,normalized growth,"S. cerevisiae deletion strains, locus YNR049C, strain mso1, hits give low values",1.02
same,normalized growth,"S. cerevisiae deletion strains, locus YNR052C, strain pop2, hits give low values",0.979
same,normalized growth,"S. cerevisiae deletion strains, locus YOL006C, strain TOP1, hits give low values",0.803
same,normalized growth,"S. cerevisiae deletion strains, locus YOL012C, strain htz1",0.935
same,normalized growth,"S. cerevisiae deletion strains, locus YOL147C, strain pex11, hits give low values",0.984
same,normalized growth,"S. cerevisiae deletion strains, locus YOR001W, strain rrp6, hits give low values",1.02
same,normalized growth,"S. cerevisiae deletion strains, locus YOR061W, strain CKA2, hits give low values",0.964
same,normalized growth,"S. cerevisiae deletion strains, locus YOR069W, strain VPS5, hits give low values",0.986
same,normalized growth,"S. cerevisiae deletion strains, locus YOR070C, strain gyp1, hits give low values",1.01
same,normalized growth,"S. cerevisiae deletion strains, locus YOR080W, strain dia2, hits give low values",1.03
same,normalized growth,"S. cerevisiae deletion strains, locus YOR083W, strain WHI5, hits give low values",1.01
same,normalized growth,"S. cerevisiae deletion strains, locus YOR106W, strain vam3, hits give low values",1.04
same,normalized growth,"S. cerevisiae deletion strains, locus YOR136W, strain idh2, hits give low values",0.978
same,normalized growth,"S. cerevisiae deletion strains, locus YOR144C, strain elg1, hits give low values",0.994
same,normalized growth,"S. cerevisiae deletion strains, locus YOR184W, strain ser1, hits give low values",0.859 (active)
same,normalized growth,"S. cerevisiae deletion strains, locus YOR231W, strain MKK1, hits give low values",1.02
same,normalized growth,"S. cerevisiae deletion strains, locus YOR265W, strain rbl2, hits give low values",1.02
same,normalized growth,"S. cerevisiae deletion strains, locus YOR270C, strain vph1, hits give low values",0.957
same,normalized growth,"S. cerevisiae deletion strains, locus YOR290C, strain snf2, hits give low values",1.01
same,normalized growth,"S. cerevisiae deletion strains, locus YOR316C, strain cot1, hits give low values",0.974
same,normalized growth,"S. cerevisiae deletion strains, locus YPL051W, strain arl3, hits give low values",1.01
same,normalized growth,"S. cerevisiae deletion strains, locus YPL055C, strain LGE1, hits give low values",0.887
same,normalized growth,"S. cerevisiae deletion strains, locus YPL078C, strain atp4, hits give low values",1.01
same,normalized growth,"S. cerevisiae deletion strains, locus YPL106C, strain sse1, hits give low values",1.03
same,normalized growth,"S. cerevisiae deletion strains, locus YPL240C, strain hsp82, hits give low values",1.04
same,normalized growth,"S. cerevisiae deletion strains, locus YPL256C, strain CLN2, hits give low values",0.999
same,normalized growth,"S. cerevisiae deletion strains, locus YPR119W, strain clb2, hits give low values",0.986
same,normalized growth,"S. cerevisiae deletion strains, locus YPR141C, strain kar3, hits give low values",0.986
same,normalized growth,"S. cerevisiae deletion strains, locus YPR163C, strain tif3, hits give low values",0.936
same,normalized growth,"S. cerevisiae deletion strains, locus YPR167C, strain met16, hits give low values",0.989
same,normalized growth,"S. cerevisiae deletion strains, strain wtn01, hits give low values",0.993
same,normalized growth,"S. cerevisiae strains, strain wild type, hits give low values",0.974
